# In the supplement of paper PMC8728848:
# This excerpt belongs to a sample that is enriched for the strongest signals.
# B1: RfpB (Mycobacterium tuberculosum), O05594 (protein)
# chain: MAAGLVTASMSLSTAVAHAGPSPNWDAVAQCESGGNWAANTGNGKYGGLQFKPATWAAFGGVGNPAAASREQQIAVANRVLAEQGLDAWPTCGAASGLPIALWSKPAQGIKHAGPSPNWDAVAQCESGGNWAANTGNGKYGGLQFKPATWAAFGGVGNPAAASREQQIAVANRVLAEQGLDAWPTCGA
# B2: CBM40 CPF071 (Clostridium perfringens) (protein)
# chain: MAHHHHHHVGTGSNDDDDKSPDPMLSSLGEYKDINLESSNASNITYDLEKYKNLDEGTIVVRFNSKDSKIQSLLGISNSKTKNGYFNFYVTNSRVGFELRNQKNEGNTQNGTENLVHMYKDVALNDGDNTVALKIEKNKGYKLFLNGKMIKEVKDTNTKFLNNIENLDSAFIGKTNRYGQSNEYNFKGNIGFMNIYNEPLGDDYLLSKTGETK
# Legend:
# Experiment in all cases: glycan array binding signal (z-score within array); higher = stronger binding
# Settings in all cases: glycan notation: IUPAC condensed, linker removed
# Fuc(a1-2)Gal(b1-3)GlcNAc = target: Fuc(a1-2)Gal(b1-3)GlcNAc
# Procedure, shortened: (§1)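 Columns mapping to the same glycan were averaged after glycan names were converted to IUPAC-condensed notation. The data come from 3228 arrays in the Consortium for Functional Glycomics database, limited to those with an available protein sequence. Binding is reported as a within-array Z-score averaged across arrays of one protein sequence and across linkers.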
# [1] = target: Fuc(a1-2)Gal(b1-4)[Fuc(a1-3)]GlcNAc(b1-3)Gal(b1-4)[Fuc(a1-3)]GlcNAc
# Procedure, shortened: as §1
# [2] = target: Fuc(a1-3)[Gal(b1-4)]GlcNAc(b1-3)Gal(b1-3)[Fuc(a1-4)]GlcNAc
# Procedure, shortened: as §1
# [3] = target: Fuc(a1-3)[Gal3S(b1-4)]Glc6S
# Procedure, shortened: as §1
# Gal(b1-3)GalNAc = target: Gal(b1-3)GalNAc
# Procedure, shortened: as §1
# [4] = target: Gal(b1-4)GlcNAc(b1-2)Man(a1-3)[Gal(b1-4)GlcNAc(b1-2)Man(a1-6)]Man(b1-4)GlcNAc(b1-4)GlcNAc
# Procedure, shortened: as §1
# [5] = target: Gal(b1-4)GlcNAc(b1-3)Gal(b1-4)[Fuc(a1-3)]GlcNAc(b1-3)Gal(b1-4)[Fuc(a1-3)]GlcNAc
# Procedure, shortened: as §1
# [6] = target: Gal(b1-4)GlcNAc(b1-3)[GlcNAc(b1-6)]Gal(b1-4)GlcNAc
# Procedure, shortened: as §1
# [7] = target: Gal(b1-4)GlcNAc(b1-6)[Gal(b1-3)]GalNAc
# Procedure, shortened: as §1
# [8] = target: Gal3S(b1-4)[Fuc(a1-3)]Glc
# Procedure, shortened: as §1
# Gal4S6S(b1-4)GlcNAc = target: Gal4S6S(b1-4)GlcNAc
# Procedure, shortened: as §1
# Glc(a1-6)Glc(a1-6)Glc = target: Glc(a1-6)Glc(a1-6)Glc
# Procedure, shortened: as §1
# GlcA(b1-6)Gal = target: GlcA(b1-6)Gal
# Procedure, shortened: as §1
# [9] = target: Man(a1-2)Man(a1-3)[Man(a1-2)Man(a1-6)]Man(a1-6)[Man(a1-2)Man(a1-2)Man(a1-3)]Man
# Procedure, shortened: as §1
# [10] = target: Man(a1-2)Man(a1-6)[Man(a1-3)]Man(a1-6)[Man(a1-2)Man(a1-2)Man(a1-3)]Man(b1-4)GlcNAc(b1-4)GlcNAc
# Procedure, shortened: as §1
# Man(a1-3)[Man(a1-6)]Man = target: Man(a1-3)[Man(a1-6)]Man
# Procedure, shortened: as §1
# [11] = target: Neu5Ac(a2-3)Gal(b1-3)GalNAc(b1-4)[Neu5Ac(a2-3)]Gal(b1-4)Glc
# Procedure, shortened: as §1
# [12] = target: Neu5Ac(a2-3)Gal(b1-4)GlcNAc(b1-3)Gal(b1-3)GlcNAc
# Procedure, shortened: as §1
# [13] = target: Neu5Ac(a2-3)Gal(b1-4)[Fuc(a1-3)]GlcNAc(b1-3)Gal
# Procedure, shortened: as §1
# [14] = target: Neu5Ac(a2-3)[GalNAc(b1-4)]Gal(b1-4)Glc
# Procedure, shortened: as §1
# [15] = target: Neu5Ac(a2-6)Gal(b1-4)GlcNAc(b1-2)Man(a1-3)[GlcNAc(b1-2)Man(a1-6)]Man(b1-4)GlcNAc(b1-4)GlcNAc
# Procedure, shortened: as §1
# [16] = target: Neu5Ac(a2-6)GalNAc(b1-4)GlcNAc
# Procedure, shortened: as §1
# Fuc(a1-2)Gal(b1-4)Glc = target: Fuc(a1-2)Gal(b1-4)Glc
# Procedure, shortened: as §1
# Fuc(a1-2)Gal(b1-4)GlcNAc = target: Fuc(a1-2)Gal(b1-4)GlcNAc
# Procedure, shortened: as §1
# [17] = target: Fuc(a1-2)Gal(b1-4)GlcNAc(b1-2)Man(a1-3)[Fuc(a1-2)Gal(b1-4)GlcNAc(b1-2)Man(a1-6)]Man(b1-4)GlcNAc(b1-4)GlcNAc
# Procedure, shortened: as §1
# [18] = target: Fuc(a1-2)Gal(b1-4)GlcNAc(b1-3)Gal(b1-4)GlcNAc
# Procedure, shortened: as §1
# [19] = target: Fuc(a1-2)Gal(b1-4)GlcNAc(b1-3)[Fuc(a1-3)[Gal(b1-4)]GlcNAc(b1-6)]Gal(b1-4)Glc
# Procedure, shortened: as §1
# [20] = target: Fuc(a1-2)Gal(b1-4)[Fuc(a1-3)]GlcNAc
# Procedure, shortened: as §1
# [21] = target: Fuc(a1-2)Gal(b1-4)[Fuc(a1-3)]GlcNAc(b1-3)Gal(b1-4)[Fuc(a1-3)]GlcNAc(b1-3)Gal(b1-4)[Fuc(a1-3)]GlcNAc
# Procedure, shortened: as §1
# [22] = target: Fuc(a1-2)[Gal(a1-3)]Gal(b1-4)[Fuc(a1-3)]Glc
# Procedure, shortened: as §1
# [23] = target: Fuc(a1-2)[Gal(a1-3)]Gal(b1-4)[Fuc(a1-3)]GlcNAc
# Procedure, shortened: as §1
# [24] = target: Fuc(a1-2)[GalNAc(a1-3)]Gal(b1-3)GlcNAc(b1-6)GalNAc
# Procedure, shortened: as §1
# [25] = target: Fuc(a1-2)[GalNAc(a1-3)]Gal(b1-4)GlcNAc
# Procedure, shortened: as §1
# [26] = target: Fuc(a1-2)[GalNAc(a1-3)]Gal(b1-4)GlcNAc(b1-2)Man(a1-3)[Fuc(a1-2)[GalNAc(a1-3)]Gal(b1-4)GlcNAc(b1-2)Man(a1-6)]Man(b1-4)GlcNAc(b1-4)GlcNAc
# Procedure, shortened: as §1
# [27] = target: Fuc(a1-3)[Gal(b1-4)]GlcNAc(b1-2)Man(a1-3)[Fuc(a1-3)[Gal(b1-4)]GlcNAc(b1-2)Man(a1-6)]Man(b1-4)GlcNAc(b1-4)[Fuc(a1-6)]GlcNAc
# Procedure, shortened: as §1
# [28] = target: Gal(a1-3)Gal(b1-3)GlcNAc(b1-2)Man
# Procedure, shortened: as §1
# [29] = target: Gal(b1-3)GlcNAc(a1-3)Gal(b1-4)GlcNAc
# Procedure, shortened: as §1
# Gal(b1-3)GlcNAc(b1-2)Man = target: Gal(b1-3)GlcNAc(b1-2)Man
# Procedure, shortened: as §1
# [30] = target: Gal(b1-3)[Neu5Ac(a2-6)]GlcNAc(b1-4)Gal(b1-4)Glc
# Procedure, shortened: as §1
# [31] = target: Gal(b1-4)GlcNAc(b1-3)GalNAc
# Procedure, shortened: as §1
# Gal3S6S(b1-4)GlcNAc = target: Gal3S6S(b1-4)GlcNAc
# Procedure, shortened: as §1
# Gal6S(b1-3)GlcNAc = target: Gal6S(b1-3)GlcNAc
# Procedure, shortened: as §1
# Gal6S(b1-4)Glc = target: Gal6S(b1-4)Glc
# Procedure, shortened: as §1
# GalNAc(b1-3)GalNAc = target: GalNAc(b1-3)GalNAc
# Procedure, shortened: as §1
# Glc(b1-4)Glc = target: Glc(b1-4)Glc
# Procedure, shortened: as §1
# GlcA(b1-3)GlcNAc = target: GlcA(b1-3)GlcNAc
# Procedure, shortened: as §1
# [32] = target: GlcNAc(a1-4)Gal(b1-3)GlcNAc
# Procedure, shortened: as §1
# [33] = target: GlcNAc(b1-3)Gal(b1-4)GlcNAc(b1-3)Gal(b1-4)GlcNAc(b1-2)Man(a1-3)[GlcNAc(b1-3)Gal(b1-4)GlcNAc(b1-3)Gal(b1-4)GlcNAc(b1-2)Man(a1-6)]Man(b1-4)GlcNAc(b1-4)[Fuc(a1-6)]GlcNAc
# Procedure, shortened: as §1
# [34] = target: GlcNAc(b1-3)Gal(b1-4)GlcNAc(b1-3)Gal(b1-4)GlcNAc(b1-3)Gal(b1-4)GlcNAc(b1-3)Gal(b1-4)GlcNAc(b1-2)Man(a1-3)[GlcNAc(b1-3)Gal(b1-4)GlcNAc(b1-3)Gal(b1-4)GlcNAc(b1-3)Gal(b1-4)GlcNAc(b1-3)Gal(b1-4)GlcNAc(b1-2)Man(a1-6)]Man(b1-4)GlcNAc(b1-4)[Fuc(a1-6)]GlcNAc
# Procedure, shortened: as §1
# Kdn(a2-3)Gal(b1-3)GlcNAc = target: Kdn(a2-3)Gal(b1-3)GlcNAc
# Procedure, shortened: as §1
# [35] = target: Neu5Ac(a2-3)Gal(b1-3)GalNAc
# Procedure, shortened: as §1
binder,measurement,setting,value
B1,glycan array binding signal (z-score),Fuc(a1-2)Gal(b1-3)GlcNAc,0.352
same,glycan array binding signal (z-score),[1],-0.487
same,glycan array binding signal (z-score),[2],-0.065
same,glycan array binding signal (z-score),[3],2.53
same,glycan array binding signal (z-score),Gal(b1-3)GalNAc,-0.202
same,glycan array binding signal (z-score),[4],-0.1
same,glycan array binding signal (z-score),[5],9.72
same,glycan array binding signal (z-score),[6],2.74
same,glycan array binding signal (z-score),[7],-0.262
same,glycan array binding signal (z-score),[8],-0.568
same,glycan array binding signal (z-score),Gal4S6S(b1-4)GlcNAc,0.03
same,glycan array binding signal (z-score),Glc(a1-6)Glc(a1-6)Glc,-0.239
same,glycan array binding signal (z-score),GlcA(b1-6)Gal,-0.284
same,glycan array binding signal (z-score),[9],-0.097
same,glycan array binding signal (z-score),[10],-0.426
same,glycan array binding signal (z-score),Man(a1-3)[Man(a1-6)]Man,9.95
same,glycan array binding signal (z-score),[11],4.02
same,glycan array binding signal (z-score),[12],-0.23
same,glycan array binding signal (z-score),[13],-0.07
same,glycan array binding signal (z-score),[14],-0.524
same,glycan array binding signal (z-score),[15],-0.499
same,glycan array binding signal (z-score),[16],-0.639
B2,glycan array binding signal (z-score),Fuc(a1-2)Gal(b1-3)GlcNAc,-0.384
same,glycan array binding signal (z-score),Fuc(a1-2)Gal(b1-4)Glc,-0.55
same,glycan array binding signal (z-score),Fuc(a1-2)Gal(b1-4)GlcNAc,-0.027
same,glycan array binding signal (z-score),[17],-0.22
same,glycan array binding signal (z-score),[18],0.231
same,glycan array binding signal (z-score),[19],2.74
same,glycan array binding signal (z-score),[20],0.074
same,glycan array binding signal (z-score),[21],0.635
same,glycan array binding signal (z-score),[22],-0.299
same,glycan array binding signal (z-score),[23],-0.541
same,glycan array binding signal (z-score),[24],0.171
same,glycan array binding signal (z-score),[25],-0.116
same,glycan array binding signal (z-score),[26],-0.216
same,glycan array binding signal (z-score),[27],-0.443
same,glycan array binding signal (z-score),[28],0.599
same,glycan array binding signal (z-score),[29],-0.517
same,glycan array binding signal (z-score),Gal(b1-3)GlcNAc(b1-2)Man,-0.631
same,glycan array binding signal (z-score),[30],-0.087
same,glycan array binding signal (z-score),[31],-0.419
same,glycan array binding signal (z-score),Gal3S6S(b1-4)GlcNAc,-0.144
same,glycan array binding signal (z-score),Gal6S(b1-3)GlcNAc,-0.48
same,glycan array binding signal (z-score),Gal6S(b1-4)Glc,-0.246
same,glycan array binding signal (z-score),GalNAc(b1-3)GalNAc,0.09
same,glycan array binding signal (z-score),Glc(b1-4)Glc,2.37
same,glycan array binding signal (z-score),GlcA(b1-3)GlcNAc,0.262
same,glycan array binding signal (z-score),[32],-0.341
same,glycan array binding signal (z-score),[33],-0.411
same,glycan array binding signal (z-score),[34],-0.108
same,glycan array binding signal (z-score),Kdn(a2-3)Gal(b1-3)GlcNAc,-0.464
same,glycan array binding signal (z-score),[35],-0.019
